Measurements as given in PubChem BioAssay.

Tested on: Human papillomavirus type 1a E7 protein (residues 1-88)
Experiment: HPV1a E7 small-molecule binders, primary screen, biochemical, small-molecule microarray, residues 1-88, 635 nm (AID 1129)
Details: small-molecule microarray binding, fluorescence 635 nm; higher = more signal

Row | Structure (SMILES) | composite z-score
1 | COc1ccc(C(O)C2C=CC3C(=O)N(c4ccccc4)C(=O)C3N2Nc2ccc([N+](=O)[O-])cc2)cc1OCc1ccccc1 (stereo not drawn) | 1.2
2 | [N-]=[N+]=NCc1ccccc1C[C@]1(C(=O)NCC(O)CO)N=C(c2ccc(OCCCO)cc2)O[C@H]1c1ccccc1N=[N+]=[N-] (stereo partly drawn) | 1.12
3 | CCOC(=O)C[C@H]1[C@H](OC(=O)Cc2ccc3c(c2)OCO3)[C@@H](NC(=O)c2ccc(-c3ccccc3)cc2)c2cc(OCCCO)ccc2N1C(=O)c1ccccc1 | 1.06
4 | CS(=O)(=O)CCOC(=O)C1=CC(CCCO)=CC(c2cccs2)N(Cc2cc3c(cc2Br)OCO3)C=C1C(=O)OCCS(C)(=O)=O (stereo not drawn) | 1.21
5 | COc1ccc([Si](C)(C)[C@H]2[C@H](CC(=O)N(CCO)Cc3ccccc3)O[C@@]3(C(=O)N(Cc4cccc(N5CCC5=O)c4)c4ccccc43)[C@@H]2C)cc1 | 1.03
6 | COc1cccc(C(=O)O[C@H]2CC[C@]3(C)C4=C(CCC3C2(C)C)[C@]2(C)CC[C@H]([C@H](C)CCCC(C)C)[C@@]2(C)CC4)c1 (stereo partly drawn) | 0.386
7 | CC(C)NC(=O)[C@@H]1c2ccccc2C(=O)N(Cc2ccccc2)[C@H]1c1ccc(CO)cc1 | 0.482
8 | COc1ccc([Si](C)(C)[C@@H]2[C@@H](CC(=O)N(CCO)Cc3ccccc3)O[C@]3(C(=O)N(C)c4ccccc43)[C@H]2C)cc1 | 1.17

Target: Focal adhesion kinase 1 (Homo sapiens) (UniProt Q05397)
Sequence (Q05397 whole entry, looked up): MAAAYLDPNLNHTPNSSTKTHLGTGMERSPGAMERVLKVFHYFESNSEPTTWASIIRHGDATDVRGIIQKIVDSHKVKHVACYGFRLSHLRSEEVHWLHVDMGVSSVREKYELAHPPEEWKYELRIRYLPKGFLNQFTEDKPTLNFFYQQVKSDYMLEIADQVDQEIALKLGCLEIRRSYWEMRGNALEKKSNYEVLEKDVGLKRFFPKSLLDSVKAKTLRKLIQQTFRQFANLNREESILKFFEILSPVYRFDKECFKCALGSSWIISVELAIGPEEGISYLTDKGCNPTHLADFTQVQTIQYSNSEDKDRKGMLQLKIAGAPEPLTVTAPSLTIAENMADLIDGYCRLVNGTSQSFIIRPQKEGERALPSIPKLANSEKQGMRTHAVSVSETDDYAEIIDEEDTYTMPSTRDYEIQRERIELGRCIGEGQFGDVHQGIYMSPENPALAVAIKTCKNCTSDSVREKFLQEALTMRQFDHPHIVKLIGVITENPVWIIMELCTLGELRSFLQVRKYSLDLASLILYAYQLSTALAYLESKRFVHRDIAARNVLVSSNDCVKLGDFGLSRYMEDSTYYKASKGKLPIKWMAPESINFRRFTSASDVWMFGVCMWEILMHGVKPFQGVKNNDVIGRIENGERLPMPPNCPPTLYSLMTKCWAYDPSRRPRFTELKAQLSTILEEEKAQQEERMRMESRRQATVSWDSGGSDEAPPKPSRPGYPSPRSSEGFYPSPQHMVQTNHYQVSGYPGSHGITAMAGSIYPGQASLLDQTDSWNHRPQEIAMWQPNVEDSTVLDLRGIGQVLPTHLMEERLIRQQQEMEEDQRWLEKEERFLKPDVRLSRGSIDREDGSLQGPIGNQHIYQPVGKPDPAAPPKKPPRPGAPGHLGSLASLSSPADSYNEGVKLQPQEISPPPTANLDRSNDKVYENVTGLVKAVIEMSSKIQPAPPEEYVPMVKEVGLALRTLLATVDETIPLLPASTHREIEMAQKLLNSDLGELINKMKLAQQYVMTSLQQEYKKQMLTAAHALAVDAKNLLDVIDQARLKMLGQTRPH
Experiment: small-molecule microarray binders of FAK, primary screen, biochemical, 635/667 nm fluorescence, BSA, DTT (AID 1130);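 further: composite of spot emission at 667 nm and signal to noise over triplicate slides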
Details: PTK2 binding, 635 nm fluorescence, higher = more signal

Row | Structure (SMILES) | composite z-score
9 | CC(C)c1ccc(NN2C(C(O)c3c(F)cccc3Cl)C=CC3C(=O)N(c4ccccc4)C(=O)C32)cc1 (stereo not drawn) | 0.823
10 | CC(C)(C)OC(=O)CC[C@@]1(C(=O)O)N=C(c2ccc(OCCCO)cc2)O[C@@H]1c1ccccc1N=[N+]=[N-] | 2.08
11 | COC(=O)C[C@@H]1C[C@H](C)[C@]2(O1)C(=O)N(Cc1ccccc1)c1ccc(NC(C)=O)cc12 | -0.183
12 | COCC1=C2[C@@H](CCc3ccccc3)OB(O)C[C@@H]2[C@@H]2C(=O)N(Cc3ccccc3)C(=O)[C@@H]2C1 | -0.138
13 | C=CCOC(=O)[C@@H]1[C@H]2C(=O)O[C@H](c3ccccc3)[C@H](c3ccccc3)N2[C@H](c2ccc(OCCOC(=O)[C@@H]3C[C@@H]4C(=O)NCC(=O)N4[C@@H]3c3cccc(OCCO)c3)cc2)[C@@]12C(=O)Nc1ccc(I)cc12 | 0.259
14 | C=CCC(OC(C)=O)[C@@H]1[C@@H](N(Cc2cccc3ccccc23)C(=O)c2ccc(C)cc2)c2cc(OCCCO)ccc2N1C(=O)Cc1ccc(OC)cc1 (stereo partly drawn) | 0.183
15 | O=C1OCCC=C[C@H]2OC34C=CCN(Cc5ccccc5)C(=O)[C@H]3N(CCCCCO)C(=O)[C@@H]4C12 (stereo partly drawn) | 1.95
16 | O=C(OCCF)C1=CCC(c2cccc(Cl)c2)O1 (stereo not drawn) | 0.475
17 | [N-]=[N+]=NCc1ccccc1[C@@H]1OC(c2ccc(OCCCO)cc2)=N[C@]1(Cc1ccccc1)C(=O)N1CCCCC1 | 0.0473
18 | Cc1cc(C)c(C(O)C2C=CC3C(=O)N(c4ccccc4)C(=O)C3N2Nc2ccc(C#N)cc2)c(C)c1 (stereo not drawn) | 0.388
19 | C=C[C@@H](COC(C)=O)N(Cc1ccccc1[N+](=O)[O-])S(=O)(=O)c1ccc(Br)cc1 | 0.547
20 | COc1ccc(C#Cc2ccc3c(c2)[C@]2(C(=O)N3)[C@H](c3ccc(O)cc3)N3[C@H](c4ccccc4)[C@H](c4ccccc4)OC(=O)[C@H]3[C@@H]2C(=O)NC[C@H](O)c2ccccc2)cc1 | 0.32
21 | C=CCNC(=O)[C@@H]1[C@H]2C(=O)O[C@H](c3ccccc3)[C@H](c3ccccc3)N2[C@H](c2ccccc2OCCO)[C@@]12C(=O)Nc1ccc(C#CC3=CCCCC3)cc12 | 0.683
22 | [N-]=[N+]=NCc1ccccc1[C@@H]1OC(c2ccc(OCCCO)cc2)=N[C@]1(Cc1ccccc1N=[N+]=[N-])C(=O)NCc1ccccc1 | 0.562
23 | COCCOC(=O)N1C(=O)[C@@]2(c3cc(C#CCCO)ccc31)[C@H](c1ccccc1OCCO)N1[C@H](c3ccccc3)[C@H](c3ccccc3)OC(=O)[C@H]1[C@@H]2C(=O)N1CCN(c2ncccn2)CC1 | 0.714
24 | CCCCC=C[C@@H](NC(=O)c1ccc(C(=O)OC)cc1)c1ccccc1 | 0.694
25 | CC(C)NC(=O)[C@@H]1c2ccccc2C(=O)N(Cc2ccccc2Cl)[C@H]1c1ccc(CO)cc1 | -0.313
26 | COc1cc2c(cc1OC)CN(C(=O)[C@@H]1[C@H]3C(=O)O[C@H](c4ccccc4)[C@H](c4ccccc4)N3[C@H](c3ccccc3OCCO)[C@@]13C(=O)Nc1ccc(C#CCNC(N)=O)cc13)CC2 | 1.33

Row | Structure (SMILES) | composite z-score
27 | O=C1C=CC(=O)[C@@H]2CC(COc3ccccc3)=C3[C@@H](CCc4ccccc4)OB(O)C[C@@H]3[C@H]12 | -0.0461
28 | O=C(NCc1ccccc1)[C@]1(CCS(=O)(=O)c2ccccc2)N=C(c2ccc(OCCCO)cc2)O[C@@H]1c1ccccc1 | 0.471
29 | COc1ccc(C#Cc2ccc3c(c2)[C@]2(C(=O)N3)[C@H](C(=O)NC[C@H](O)c3ccccc3)[C@H]3C(=O)O[C@H](c4ccccc4)[C@H](c4ccccc4)N3[C@@H]2c2ccc(OCCO)cc2)cc1 | 0.303
30 | CCOc1cc(C(O)C2C=CC3C(=O)N(c4ccccc4)C(=O)C3N2Nc2ccc([N+](=O)[O-])cc2)ccc1O (stereo not drawn) | 0.106
31 | [N-]=[N+]=NCc1ccccc1C[C@]1(C(=O)NCCN2CCOCC2)N=C(c2ccc(OCCCO)cc2)O[C@H]1c1ccccc1N=[N+]=[N-] | 0.669
32 | C=C[C@@H](COC(C)=O)N(Cc1ccc([N+](=O)[O-])cc1)S(=O)(=O)c1ccc(Br)cc1 | 0.079
33 | COc1ccc(CCNC(=O)[C@@]2(c3ccc([N+](=O)[O-])cc3)CC(=O)N(CC34CC5CC(CC(C5)C3)C4)[C@@H]2c2ccc(CO)cc2)cc1 | 0.397
34 | COCC(=C=CC[C@H](O)c1ccc(OCCO)cc1)C[C@H](O)c1cc(Cl)cc(Cl)c1O | -0.427
35 | CO[C@H]1O[C@H](CO)[C@@H](OC(=O)Nc2ccc3c(c2)OCO3)[C@H](OC(=O)Nc2ccccc2)[C@H]1OC(=O)Nc1ccccc1 | 0.927
36 | COc1ccc(C(O)C2C=CC3C(=O)N(c4ccccc4)C(=O)C3N2Nc2ccc([N+](=O)[O-])cc2)cc1OCc1ccccc1 (stereo not drawn) | 0.315
37 | [N-]=[N+]=NCc1ccccc1C[C@]1(C(=O)NCC(O)CO)N=C(c2ccc(OCCCO)cc2)O[C@H]1c1ccccc1N=[N+]=[N-] (stereo partly drawn) | 1.66
38 | CCOC(=O)C[C@H]1[C@H](OC(=O)Cc2ccc3c(c2)OCO3)[C@@H](NC(=O)c2ccc(-c3ccccc3)cc2)c2cc(OCCCO)ccc2N1C(=O)c1ccccc1 | 0.356
39 | CS(=O)(=O)CCOC(=O)C1=CC(CCCO)=CC(c2cccs2)N(Cc2cc3c(cc2Br)OCO3)C=C1C(=O)OCCS(C)(=O)=O (stereo not drawn) | 1.11
40 | COc1ccc([Si](C)(C)[C@H]2[C@H](CC(=O)N(CCO)Cc3ccccc3)O[C@@]3(C(=O)N(Cc4cccc(N5CCC5=O)c4)c4ccccc43)[C@@H]2C)cc1 | 0.222
41 | COc1cccc(C(=O)O[C@H]2CC[C@]3(C)C4=C(CCC3C2(C)C)[C@]2(C)CC[C@H]([C@H](C)CCCC(C)C)[C@@]2(C)CC4)c1 (stereo partly drawn) | -0.404
42 | CC(C)NC(=O)[C@@H]1c2ccccc2C(=O)N(Cc2ccccc2)[C@H]1c1ccc(CO)cc1 | 0.512
43 | COc1ccc([Si](C)(C)[C@@H]2[C@@H](CC(=O)N(CCO)Cc3ccccc3)O[C@]3(C(=O)N(C)c4ccccc43)[C@H]2C)cc1 | 0.495
